Marburg entry: qHTS for Inhibitors of binding or entry into cells for Marburg Virus | Marburg virus pseudotype entry/binding inhibition, cell-based | Potency, µM (titrated, usually from 49.2 µM), without a hit: at the top dose activity change, negative = inhibition, actives largely listed as inhibitors | 18,000 tested, 6.5% active | AID 720532, 2013
LASV entry inh: qHTS for Inhibitors of binding or entry into cells for Lassa Virus; Lassa virus pseudotyped entry inhibition, cell-based qHTS; Potency, µM (top dose mostly 49.2 µM), for the others: at the top dose activity change, negative = inhibition, most hits filed as inhibitors; 18,000 tested, 4.1% active; AID 720533, 2013
* hit, by the source's call; ? = inconclusive; / = no result given; ! = not confirmed by another sample; [ ] = another dose, or the depositor's remark. Shown are actives, neighbours in structure and some others; about 8.6% of the full set was active somewhere. Calls come from the whole dose curve; tested in HEK293 cells. % is set by controls: 0 for no effect and ±100 for the full control effect; potency is the fitted concentration of half-maximal effect.

SMILES	Marburg entry	LASV entry inh
CCOc1ccc2nc3cc(N)ccc3c(N)c2c1	2%	22%
C=CCP1(=O)O[C@H](C=C)C[C@H](C=C)O1 (some centres undefined)	38%	4%
CN1CCN(c2nc(-c3cccc(NS(C)(=O)=O)c3)nc3ccccc23)CC1	-29%	22%
COc1ccc2c(c1)CO[C@H]([C@H](O)CO)[C@H]2C=CC#Cc1ccc(C(C)(C)C)cc1	-9%[8.59 µM]	-14%[8.59 µM]
COc1ccc2cc3[n+](cc2c1OC)CCc1cc2c(cc1-3)OCO2	10µM*!	11µM*!
COc1ccc(O[C@H]2C=C[C@@H](c3ccccc3)O[C@H]2CON=C(C)CCN2CCCCc3nc(C)c(C)cc32)cc1	50%[8.59 µM]	24%[8.59 µM]
CCCCCCN1C[C@@H](O)[C@H](n2cc(C3CC3)nn2)C[C@H]1c1ccc(OC)cc1	-22%	-8%
CCN(CC)CCOc1ccc(/C(=C(\Cl)c2ccccc2)c2ccccc2)cc1	/	14µM*!
CS(=O)(=O)CCNCc1nc(-c2ccc3ncnc(Nc4ccc(OCc5cccc(C(F)(F)F)c5)cc4)c3c2)cs1	-16%	-18%
C#CCN1C(=O)C2(CC(C)=C[C@@H](C)O2)c2c(Br)cccc21 (some centres undefined)	46%[8.59 µM]	34%[8.59 µM]
Cc1nc2sccn2c(=O)c1CCN1CCC(=C(c2ccc(F)cc2)c2ccc(F)cc2)CC1	?	35µM*
O=C1[C@@H]2[C@H]3[C@H](O)[C@H](O)CC(=NOC[C@@H](O)COCc4ccco4)[C@@H]3CC[C@H]2C(=O)N1C1CCCCC1	-22%[8.59 µM]	1%[8.59 µM]
CCc1cc2c(nc1CC)CCN(CCC(C)=NOC[C@H]1O[C@H](c3ccccc3)C=C[C@H]1Oc1ccc(OC)cc1)C2	-25%[8.59 µM]	2%[8.59 µM]
CN1CCN(C2=Nc3ccccc3Sc3ccc(Cl)cc32)CC1	25µM*	?
N#CCCCS(=O)(=O)c1nnnn1-c1ccccc1	?	24%[8.59 µM]
CC(C)NC[C@@H](O)COc1cccc2[nH]ccc12	2%	1%
C=CCOC(=O)N[C@H](C(C(=O)OC)=C(C)NCc1ccccc1)c1ccc(C)cc1	47%[8.59 µM]	/
O=c1n(CCCN2CCN(c3cccc(Cl)c3)CC2)nc2ccccn12	10%	0%
O=C1C=C2C(=CCOC2O)O1 (centres undefined)	1.1µM*	3.2µM*
CC(C)COCC(CN(Cc1ccccc1)c1ccccc1)N1CCCC1 (centres undefined)	6.3µM*	14µM*!
Nc1nc(NCC2CCC(CNS(=O)(=O)c3cccc4ccccc34)CC2)nc2ccccc12 (centres undefined)	11µM*	?
C(=C\c1nc(-c2ccccc2)oc1Nc1ccc2ccccc2c1)/c1ccccc1	29%	6%
CC(C)=CCC12CC3[C@@H](O)C(C(=O)c4ccccc4)(C1=O)C(=O)C(CC=C(C)C)(C2=O)C3(C)C (some centres undefined)	-26%[8.59 µM]	/
CCCCN1CCC[C@H]1CNC(=O)c1cc(C#N)c2ccccc2c1OC	10µM*	?
CN(C)c1ccc(C(=C2C=CC(=[N+](C)C)C=C2)c2ccc(N(C)C)cc2)cc1	1.4µM*	1.8µM*
SMILES	Marburg entry	LASV entry inh
COC(=O)c1ccc(CN2C(=O)C3(CC(C)=C[C@@H](C)O3)c3c(Br)cccc32)cc1 (some centres undefined)	26%[8.59 µM]	-7%[8.59 µM]
C=CC(C1=CC(=O)C(OC)=CC1=O)c1ccc(OC)cc1 (centres undefined)	?	2%
CC1=C2[C@H](O)[C@H]([C@@H](C)C(=O)NCCC(C)C)CC[C@@]2(C)C=CC1=O	23%[8.59 µM]	6%[8.59 µM]
COC(=O)[C@@]1(C=C2c3ccccc3[C@@H](OC)[C@@H]2C)[C@@H]2Oc3ccccc3[C@@H]21	0%[8.59 µM]	/
COc1cc(CN2CCOc3ccc(CN4CCC(O)(c5cccnc5)CC4)cc3C2)cc(OC)c1	11µM*	-18%
Oc1cc(O)c2c(c1)O[C@H](c1ccc(O)c(O)c1)[C@@H](O)C2	9%	-8%
Cc1cc(O)cc(O)c1C(=O)OC1(C)C(=O)C=C2C=C(C=CCO)OC=C2C1=O (centres undefined)	52%[8.59 µM]	10%[8.59 µM]
C=CCN1C[C@H](C(=O)N(CCCN(C)C)C(=O)NCC)C[C@@H]2c3cccc4[nH]cc(c34)C[C@H]21	7.9µM*	-12%
C[C@@H]1C[C@H]2[C@@H](Cc3ccccc3)C(=O)N3[C@@H](C[C@@H](C)[C@@H]3c3ccccc3)[C@@H](Cc3ccccc3)C(=O)N2[C@H]1c1ccccc1	?	-15%[8.59 µM]
C=C(C)[C@H]1O[C@H]2CC[C@@]3(C)[C@@](O)(CC[C@H]4[C@@H]5OC(C)(C)[C@H]6C[C@@H]7C(=C)Cc8c(Cl)cc9[nH]c(c5c9c8[C@@]76O)[C@@]43C)[C@]23O[C@@H]3[C@H]1O	?	25µM*
COc1cccc2c1[C@@H]1CN(CCCCn3c(=O)[nH]c4c(sc5ncc(-c6ccccc6)nc54)c3=O)C[C@@H]1CO2	10µM*	-4%
C[C@@H]1N[S+](=O)([O-])c2cccc(Cl)c2O[C@H]1c1ccccc1	33%	?
CNCC/C=C/c1cccnc1	-4%	-23%
C#CCN1C(=O)CC[C@@]23C1=NC(C(=O)OC)=C(C(=O)OC)[C@@H]2N(CC=C(C)C)c1ccccc13	15%[8.59 µM]	/
O=C(Nc1cc(C(F)(F)F)cc(C(F)(F)F)c1)c1cc(Cl)ccc1O	1µM*	1.1µM*
Cc1ccc(S(=O)(=O)N2CCC(=O)N([C@H](COCc3cccc(C(F)(F)F)c3)C(C)C)CC2)cc1	?	-3%
CC[C@@H]1CN2CCc3cc(OC)c(OC)cc3[C@@H]2C[C@@H]1C[C@H]1NCCc2cc(OC)c(OC)cc21	?	5.6e-05µM*
CCCC[C@]12Cc3cc(OC)c(OC)cc3[C@H](O1)C1=C(O2)C(=O)c2ccccc2C1=O	5%[8.59 µM]	5%[8.59 µM]
COc1cc2ncn(-c3cc(OCCc4ccccc4)c(C(N)=O)s3)c2cc1OC	?	7.9µM*
COC(=O)C1=C(C)NC(C)=C(C(=O)OC(C)(C)CN(C)CCC(c2ccccc2)c2ccccc2)C1c1cccc([N+](=O)[O-])c1 (centres undefined)	?	13µM*
C=CCN(C)CCCCCCOc1ccc(C(=O)c2ccc(Br)cc2)c(F)c1	4µM*	?
NCCNC(=O)c1ccc(Cl)cc1	7%	-2%
CN1CCCCC1CCN1c2ccccc2Sc2ccc(S(C)=O)cc21 (centres undefined)	8.9µM*!	?

Screening results (PubChem BioAssay)
